The text below walks through data of PubChem BioAssay.

Activity calls are given as the source filed them. Unless noted, no rule for the calls is given here.

Assay [1] has as its system Wnt5a (protein binding on small-molecule microarray). In words: Wnt5a binders on small-molecule microarray, primary screen, biophysical, 635/667 nm fluorescence (AID 1142).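 Also: fluorescence read at 667 nm with signal to noise per printed feature.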 The note with it: 635 nm fluorescence, higher = more signal.
Assay [2] can be described thus: cell viability in Huh7 cells, primary screen, cytotoxicity control for HCV replication inhibitor project, CellTiter-Glo luminescence, basal, 48 h (AID 1143).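 Also: Huh7 hepatoma cells carrying a hepatitis C replication reporter with no stimulus; test concentration not given here.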 The note with it: Huh7 HCV replicon, higher = more signal, called active from +8 up or from −8 down. Background: Cellular ATP, detected with luciferase, serves as a proxy for viable cell number.
The nature of assay [3]: P. aeruginosa biofilm formation inhibitors, primary screen, PAO1 strain, BacTiter-Glo luminescence, LB-PBS (AID 1144). The note with it: 12 h, higher = more signal.
Assay [4] in a line: CREB reporter modulators without forskolin, primary screen, cell-based, PC12, CRE-LacZ reporter, unstimulated (AID 1145). The note with it: no forskolin, luminescence, 4.5 h, higher = more signal, called active from +8 up or from −8 down.
Assay [5] is described as follows: CREB reporter modulators under forskolin, primary screen, cell-based, PC12, CRE-LacZ reporter, forskolin-stimulated (AID 1146).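 Also: PC12 cells with 6xCRE LacZ reporter stimulated by forskolin 10 µM; beta-galactosidase reporter signal reflecting CREB driven transcription.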 The note with it: luminescence, 4.5 h, higher = more signal, called active from +8 up or from −8 down.
The target of assay [6] is Streptavidin (Streptomyces avidinii) (UniProt P22629). Description: streptavidin binders on small-molecule microarray, primary screen, artefact control for SMM compound annotation, biophysical, 635/667 nm fluorescence (AID 1147).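 Also: signal reflects streptavidin binding to arrayed compounds as a control protein.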 The note with it: streptavidin binding, higher = more signal.
A short description of assay [7]: small-molecule binders of probe aInhba, primary screen, biochemical, small-molecule microarray, 635/667 nm fluorescence (AID 1148).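 Also: score merges 667nm spot fluorescence with signal-to-noise for antibody binding to printed compounds.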 The note with it: higher = more signal.
Assay [8] deals with Torsin-1A (Homo sapiens) (UniProt O14656). Description: torsin A binders from cell lysate, primary screen, small-molecule microarray, wild-type, 635/667 nm (AID 1149). The note with it: COS7 hTOR1A-WT lysate, 635 nm fluorescence, higher = more signal.
For assay [9] the target is unchanged. In words: small-molecule binders of mutant TOR1A in lysate, primary screen, cell lysate, small-molecule microarray, COS7 lysate, 635/667 nm fluorescence (AID 1150).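 Also: score pools 667 nm emission and signal to noise measuring lysate protein binding.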 The note with it: COS7 hTOR1A mutant lysate, 635 nm fluorescence, higher = more signal.
Assay [10] concerns Sonic hedgehog protein (Shh). In words: small-molecule binders of Shh protein, primary screen, biochemical, small-molecule microarray, 635/667 nm fluorescence (AID 1151).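 Also: Shh protein binding to compounds spotted on small-molecule microarray slides; score combines spot fluorescence intensity with signal-to-noise across triplicate slides.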 The note with it: small-molecule microarray binding, 635 nm fluorescence; higher = more signal.
Assay [11] is described as follows: E. coli DRC41 culture turbidity changes, primary screen, E. coli filamentation inducer project, strain DRC41, OD650, 48 h (AID 1152).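 Also: E. coli MC1000 strain DRC41 lacking acrAB efflux pump and sulA.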 The note with it: E. coli DRC41 (acrAB sulA), higher = more signal, called active from +8 up or from −8 down.
Assay [12] in a line: small-molecule binders of probe aLefty1, primary screen, biochemical, small-molecule microarray, 635/667 nm fluorescence (AID 1153).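 Also: score merges spot fluorescence with signal-to-noise ratio from the scanned slide images.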 The note with it: higher = more signal.
Assay [13] is described as follows: PSAC antagonists in infected red cells, primary screen, cell-based, P. falciparum Indochina, OD700, 1 h (AID 1154). The note with it: P. falciparum Indochina infected RBC osmotic lysis, higher = more signal, called active from +8 up or from −8 down.
Assay [14] in a line: PSAC antagonists in infected red cells, primary screen, cell-based, P. falciparum Indochina, OD700, 2 h (AID 1155).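 Also: lysis reports solute entry through the parasite surface anion channel PSAC; channel blockers reduce lysis of infected cells.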 The note with it: P. falciparum Indochina infected erythrocytes, osmotic lysis OD700; higher = more signal, called active from +8 up or from −8 down.
Assay [15] can be described thus: osmotic lysis modulators in infected erythrocytes, primary screen, PSAC antagonist project, cell-based, P. falciparum Indochina, OD700, 3 h (AID 1156). The note with it: higher = more signal, called active from +8 up or from −8 down.
Assay [16] in a line: PSAC antagonists in infected red cells, primary screen, cell-based, P. falciparum Indochina, OD700, 18 h (AID 1157). The note with it: P. falciparum Indochina infected erythrocytes, osmotic lysis OD700, 18 h; higher = more signal, called active from +8 up or from −8 down.
Assay [17] is described as follows: modulators of S6 phosphorylation in cells, primary screen, cell-based, A549, cytoblot, luminescence, serum-stimulated (AID 1158).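 Also: serum-stimulated A549 lung adenocarcinoma cells; signal is phosphorylated S6 detected by cytoblot immunostaining with HRP secondary.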 The note with it: A549 phospho-S6 cytoblot, 5 h, higher = more signal.
Assay [18] deals with NADPH oxidase 2 (Homo sapiens) (UniProt P04839). In words: NOX2-dependent H2O2 signal modulators, primary screen, NOX inhibitor project, cell-based, HEK293-NOX2, PMA-stimulated, Amplex Red fluorescence (AID 1159). Also: test concentration not given here. The note with it: 45 min, higher = more signal, called active from +8 up or from −8 down.
Assay [19] concerns the target NADPH oxidase 4 (Homo sapiens) (UniProt Q9NPH5). Description: NOX4-dependent H2O2 signal modulators, primary screen, NOX inhibitor project, cell-based, HEK293-NOX4, tetracycline-induced, Amplex Red fluorescence (AID 1160). The note with it: 45 min, higher = more signal, called active from +8 up or from −8 down.
In assay [20] the target is NADPH oxidase 5 (Homo sapiens) (UniProt Q96PH1). In words: NOX5-dependent H2O2 signal modulators, primary screen, NOX inhibitor project, cell-based, HEK293-NOX5, Amplex Red fluorescence (AID 1161). The note with it: HEK293-NOX5, ionomycin, 45 min, higher = more signal.
Sequence of NADPH oxidase 5 (Homo sapiens) (Q96PH1 whole entry, looked up): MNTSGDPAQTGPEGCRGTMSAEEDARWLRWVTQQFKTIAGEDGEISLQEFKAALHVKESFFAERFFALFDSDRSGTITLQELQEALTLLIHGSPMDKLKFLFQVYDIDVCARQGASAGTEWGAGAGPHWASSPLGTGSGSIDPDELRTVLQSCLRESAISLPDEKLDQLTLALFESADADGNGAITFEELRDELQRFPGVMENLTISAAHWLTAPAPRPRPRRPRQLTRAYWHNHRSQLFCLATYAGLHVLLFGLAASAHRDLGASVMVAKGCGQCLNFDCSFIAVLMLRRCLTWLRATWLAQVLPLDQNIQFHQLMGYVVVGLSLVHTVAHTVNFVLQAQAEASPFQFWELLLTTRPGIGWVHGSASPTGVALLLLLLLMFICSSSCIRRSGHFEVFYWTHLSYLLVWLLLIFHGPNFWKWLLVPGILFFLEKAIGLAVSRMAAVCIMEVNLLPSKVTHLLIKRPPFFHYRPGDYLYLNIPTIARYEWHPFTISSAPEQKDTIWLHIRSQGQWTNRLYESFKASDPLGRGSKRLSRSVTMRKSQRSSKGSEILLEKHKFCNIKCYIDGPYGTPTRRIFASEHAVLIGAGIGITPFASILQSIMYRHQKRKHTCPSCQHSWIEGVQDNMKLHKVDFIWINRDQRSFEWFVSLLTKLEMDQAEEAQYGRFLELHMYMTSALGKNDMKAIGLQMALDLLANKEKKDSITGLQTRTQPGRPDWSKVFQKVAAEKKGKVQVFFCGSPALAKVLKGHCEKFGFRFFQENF

Sequence of NADPH oxidase 4 (Homo sapiens) (Q9NPH5 whole entry, looked up): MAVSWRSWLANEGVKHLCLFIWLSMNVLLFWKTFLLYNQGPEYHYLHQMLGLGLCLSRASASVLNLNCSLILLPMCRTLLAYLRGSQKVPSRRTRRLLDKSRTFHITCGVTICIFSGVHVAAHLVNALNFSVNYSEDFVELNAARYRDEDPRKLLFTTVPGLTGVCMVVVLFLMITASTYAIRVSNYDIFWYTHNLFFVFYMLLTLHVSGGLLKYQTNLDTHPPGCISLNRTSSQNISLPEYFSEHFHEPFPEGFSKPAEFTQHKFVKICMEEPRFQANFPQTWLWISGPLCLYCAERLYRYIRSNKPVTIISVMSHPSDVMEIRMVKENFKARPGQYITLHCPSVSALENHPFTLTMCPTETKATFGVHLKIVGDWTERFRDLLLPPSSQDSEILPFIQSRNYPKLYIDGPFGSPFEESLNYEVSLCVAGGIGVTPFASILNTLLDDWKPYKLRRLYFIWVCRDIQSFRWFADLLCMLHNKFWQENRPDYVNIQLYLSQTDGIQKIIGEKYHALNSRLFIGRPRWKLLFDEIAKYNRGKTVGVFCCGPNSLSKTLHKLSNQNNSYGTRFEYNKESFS
Sequence of NADPH oxidase 2 (Homo sapiens) (P04839 whole entry, looked up): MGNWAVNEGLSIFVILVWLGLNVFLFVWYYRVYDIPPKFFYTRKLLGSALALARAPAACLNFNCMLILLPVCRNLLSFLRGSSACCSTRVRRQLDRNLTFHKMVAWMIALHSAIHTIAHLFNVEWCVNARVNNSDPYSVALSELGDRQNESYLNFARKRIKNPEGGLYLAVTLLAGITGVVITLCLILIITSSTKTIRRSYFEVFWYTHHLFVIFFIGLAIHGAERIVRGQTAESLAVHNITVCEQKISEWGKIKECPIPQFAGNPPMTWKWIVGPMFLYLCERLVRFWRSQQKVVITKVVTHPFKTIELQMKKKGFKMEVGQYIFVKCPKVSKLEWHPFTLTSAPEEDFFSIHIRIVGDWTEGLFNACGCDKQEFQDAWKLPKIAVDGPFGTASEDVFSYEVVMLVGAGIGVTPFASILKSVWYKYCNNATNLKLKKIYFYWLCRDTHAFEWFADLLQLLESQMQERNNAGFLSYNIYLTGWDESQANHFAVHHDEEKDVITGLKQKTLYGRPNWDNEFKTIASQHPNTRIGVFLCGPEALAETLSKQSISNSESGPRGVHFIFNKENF
Sequence of Torsin-1A (Homo sapiens) (O14656 whole entry, looked up): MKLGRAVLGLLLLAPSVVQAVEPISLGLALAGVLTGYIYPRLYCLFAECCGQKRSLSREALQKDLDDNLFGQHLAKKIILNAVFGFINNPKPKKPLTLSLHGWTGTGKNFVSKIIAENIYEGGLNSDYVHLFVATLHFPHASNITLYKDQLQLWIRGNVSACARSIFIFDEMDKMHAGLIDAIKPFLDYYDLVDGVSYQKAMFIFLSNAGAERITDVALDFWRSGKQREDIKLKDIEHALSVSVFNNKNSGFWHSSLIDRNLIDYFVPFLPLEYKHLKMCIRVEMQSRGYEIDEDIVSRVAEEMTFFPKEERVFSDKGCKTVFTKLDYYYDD
Sequence of Streptavidin (Streptomyces avidinii) (P22629 whole entry, looked up): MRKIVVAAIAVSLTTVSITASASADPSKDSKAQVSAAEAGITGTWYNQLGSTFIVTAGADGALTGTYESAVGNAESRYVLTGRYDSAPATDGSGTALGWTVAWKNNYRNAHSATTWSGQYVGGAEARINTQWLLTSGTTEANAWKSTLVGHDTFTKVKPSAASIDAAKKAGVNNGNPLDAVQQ

On to `O=C1OCCC/C=C\[C@H]2OC34C=CCN(c5ccc6ccccc6c5)C(=O)[C@H]3N(CCO)C(=O)[C@@H]4C12` (stereo not given in full), for which the composite z-score is -0.325 in assay [1]; -1.2 in [6]; -0.299 in [7]; -0.427 with Torsin-1A (Homo sapiens) [8]; -0.839 with Torsin-1A (Homo sapiens) [9]; -0.59 in assay [10]. In assay [12], the composite z-score was 0.0313. Further, the z-score in assay [2] was 0.43 (inactive); in [3], 0.515 (inactive); in [4], 0.601 (inactive); in assay [5], -0.183 (inactive); in assay [11], -0.067 (inactive); in assay [13] it was 2.17 (inactive). The z-score in assay [14] was 0.476 (inactive); in assay [15] it was 0.217 (inactive); in assay [16], 0.532 (inactive); in assay [17] it was 0.235; in assay [18] it was 0.356 (inactive); in assay [19], -0.419 (inactive). In [20], this compound gave a z-score of 1.81.

Consider `C#CCN(Cc1ccccc1Br)[C@H](/C=C/c1ccccc1)[C@@H](O)Cc1ccccc1`, for which the composite z-score in [1] was -0.356; in assay [6] it was -0.385; in [7], -0.179; with Torsin-1A (Homo sapiens) [8], -0.622; with Torsin-1A (Homo sapiens) [9], 0.543; in [10] it was -0.866. The composite z-score in assay [12] amounted to 0.0999. Also, the z-score was -2.2 (inactive) in [2]; -0.109 (inactive) in assay [3]; 2.49 (inactive) in assay [4]; -0.697 (inactive) in [5]; 1.47 (inactive) in assay [11]; 1.22 (inactive) in [13]. Further, the z-score is 0.535 (inactive) in [14]; -0.553 (inactive) in [15]; 0.132 (inactive) in [16]; -0.135 in assay [17]; -0.193 (inactive) in [18]; 0.109 (inactive) in assay [19]. This compound gave a z-score in [20] of -0.639.

Consider `COCCOC(=O)N1C(=O)[C@@]2(c3cc(C#CC4=CCCCC4)ccc31)[C@H](c1ccccc1OCCO)N1[C@H](c3ccccc3)[C@H](c3ccccc3)OC(=O)[C@H]1[C@@H]2C(=O)N1CCN(c2ncccn2)CC1`, for which the composite z-score was 0.471 in assay [1]; 0.407 in assay [6]; 0.181 in assay [7]; 0.0128 in the assay with Torsin-1A (Homo sapiens) [8]; 0.202 with Torsin-1A (Homo sapiens) [9]; 0.942 in assay [10]. The compound further displayed a composite z-score in [12] of 1.04. Further, the z-score in [2] is -4.96 (inactive); in assay [3] it was -1.23 (inactive); in assay [4] it was -1.28 (inactive); in [5], -0.752 (inactive); in assay [11], 0.978 (inactive); in [13], 1.04 (inactive). In addition, the z-score in assay [14] was -0.579 (inactive); in assay [15] it was 0.281 (inactive); in [16] it was -0.492 (inactive); in [17], 0.65; in [18], 0.976 (inactive); in assay [19], 0.868 (inactive). In [20], this compound registered a z-score of 1.32.

Regarding `C=CCOC(=O)[C@@H]1[C@H]2C(=O)O[C@H](c3ccccc3)[C@H](c3ccccc3)N2[C@H](c2ccc(OCCOC(=O)[C@@H]3C[C@@H]4C(=O)N[C@@H](CCCC[N+](C)(C)C)C(=O)N4[C@@H]3c3ccc(O)cc3)cc2)[C@@]12C(=O)Nc1ccc(I)cc12`, the composite z-score in [1] was 0.865; in assay [6], -0.111; in [7] it was 0.0665; in the assay with Torsin-1A (Homo sapiens) [8], 1.22; with Torsin-1A (Homo sapiens) [9] it was 0.781; in [10], 1.83. Moreover, the composite z-score in [12] stood at 0.668. The z-score in assay [2] is -0.731 (inactive); in [3] it was -1.37 (inactive); in assay [4] it was -1.35 (inactive); in assay [5] it was 0.206 (inactive); in assay [11], 0.0995 (inactive); in assay [13], 0.321 (inactive). Also, the z-score in [14] was 1.12 (inactive); in assay [15] it was 3.11 (inactive); in [16], 0.0802 (inactive); in [17], -1.27; in [18], 2.43 (inactive); in assay [19], 0.0539 (inactive). Besides, the z-score in assay [20] came out at 0.718.
